In all, about 39,000 compounds went through this assay and about 1,500 (3.8%) were called active. The sample holds actives, similar compounds and a random draw of the others, so the mix is not that of the screen.
System: HSkMC (human skeletal muscle cells)
Experiment: cytotoxicity call (relative viability < 0.9)
Conditions: 10 µM

Row | Compound | cytotoxicity call
1 | Cc1ccc2sc(N(CCCN(C)C)C(=O)c3ccc(S(=O)(=O)N(C)C4CCCCC4)cc3)nc2c1C | active
2 | C[C@@H]1CCCCO[C@@H](CN(C)C(=O)Nc2ccc(C(F)(F)F)cc2)[C@@H](C)CN([C@H](C)CO)C(=O)c2cc(NC(=O)c3ccccc3)ccc2O1 | inactive
3 | COc1ccc(S(=O)(=O)Nc2ccc3c(c2)CC(=O)N([C@H](C)CO)C[C@H](C)[C@H](CN(C)Cc2ccc(Cl)c(Cl)c2)O3)cc1 | active
4 | COc1ccc(NC(=O)Nc2ccc3c(c2)C(=O)N([C@@H](C)CO)C[C@H](C)[C@H](CN(C)Cc2ccc4c(c2)OCO4)OCCCC[C@H](C)O3)cc1 | active
5 | Cn1cnc(CCNC(=O)C[C@H]2CC[C@H]3[C@@H](COC[C@H](O)CN3C(=O)Nc3ccc(Cl)cc3)O2)c1 | inactive
6 | C[C@H](CO)N1C[C@H](C)[C@@H](CN(C)Cc2ccc(Oc3ccccc3)cc2)Oc2ccc(NC(=O)Nc3ccccc3)cc2C1=O | inactive
7 | C[C@@H]1CN([C@@H](C)CO)C(=O)c2cccc(NC(=O)Nc3ccccc3)c2O[C@H]1CN(C)Cc1ccc(Cl)c(Cl)c1 | inactive
8 | CCN1C(=O)CS/C1=N\N1CCOCC1 | inactive
9 | C[C@H]1CN([C@@H](C)CO)C(=O)Cc2cc(NS(=O)(=O)c3cn(C)cn3)ccc2O[C@H]1CN(C)Cc1ccccc1 | inactive
10 | COc1ccc2c3c([nH]c2c1)[C@H](CO)N(Cc1ccc(cc1)Cl)C[C@]13CN(CCc2ccccc2)C1 | active
11 | COc1ccccc1CNC(=O)C[C@H]1C[C@H]2c3cc(NC(=O)C4CCOCC4)ccc3O[C@H]2[C@@H](CO)O1 | inactive
12 | COc1ccc2c3c(n(c2c1)C)[C@@H](CO)N(C[C@]13CCN(CC1)C(=O)c1ccccc1F)C(=O)Nc1ccc(cc1)F | inactive
13 | C[C@@H]1CN([C@H](C)CO)C(=O)Cc2cc(NC(=O)Nc3ccc(C(F)(F)F)cc3)ccc2O[C@H]1CN(C)S(C)(=O)=O | inactive
14 | COc1ccc(CN(C)C[C@@H]2Oc3ccc(NC(=O)Nc4ccc(C(F)(F)F)cc4)cc3C(=O)N([C@@H](C)CO)C[C@@H]2C)cc1 | active
15 | C[C@@H]1CCCCO[C@@H](CN(C)Cc2ccc(Cl)c(Cl)c2)[C@@H](C)CN([C@@H](C)CO)C(=O)c2cc(NC(=O)NC3CCCCC3)ccc2O1 | inactive
16 | COc1ccc2c3c([nH]c2c1)[C@H](CO)N(C[C@]13CN(C1)S(=O)(=O)C)C(=O)C1CCOCC1 | inactive
17 | Cc1ccc(S(=O)(=O)Nc2ccc3c(c2)CC(=O)N([C@@H](C)CO)C[C@@H](C)[C@H](CN(C)Cc2ccc(Cl)c(Cl)c2)O3)cc1 | inactive
18 | C[C@H]1CCCCO[C@H](CN(C)CC2CCCCC2)[C@@H](C)CN([C@@H](C)CO)C(=O)c2cc(NC(=O)Nc3cccc4ccccc34)ccc2O1 | active
19 | COc1ccc(S(=O)(=O)N(C)C[C@@H]2OCc3cn(nn3)CCCC(=O)N([C@@H](C)CO)C[C@H]2C)cc1 | inactive

Row | Compound | cytotoxicity call
20 | N#Cc1cc(F)cc(Oc2ccc(S(=O)(=O)C(F)F)c3c2CC(F)(F)[C@@H]3O)c1.N#Cc1cc(F)cc(Oc2ccc(S(=O)(=O)C(F)F)c3c2CC(F)(F)[C@H]3O)c1 | inactive
21 | CC(C)NC(=O)Nc1ccc2c(c1)CC(=O)N([C@@H](C)CO)C[C@@H](C)[C@@H](CN(C)Cc1ccc(Oc3ccccc3)cc1)O2 | inactive
22 | C[C@@H]1CCCCO[C@H](CN(C)C(=O)Nc2ccc3c(c2)OCO3)[C@H](C)CN([C@H](C)CO)C(=O)c2cc(NC(=O)c3ccncc3)ccc2O1 | inactive
23 | C[C@H](CO)N1C[C@H](C)[C@H](CN(C)Cc2ccc(F)cc2)Oc2ncc(C#Cc3cccnc3)cc2C1=O | inactive
24 | Cl.Cl.O=C1c2c(O)ccc(O)c2C(=O)c2c(NCCNCCO)ccc(NCCNCCO)c21 | active
25 | C[C@@H]1CN([C@H](C)CO)C(=O)c2cc(NC(=O)Nc3ccc(C(F)(F)F)cc3)ccc2O[C@@H](C)CCCCO[C@@H]1CN(C)Cc1ccccc1 | active
26 | CC1(C)CC[C@]2(C(=O)O[C@@H]3O[C@H](CO[C@@H]4O[C@H](CO)[C@@H](O)[C@H](O)[C@H]4O)[C@@H](O)[C@H](O)[C@H]3O)CC[C@]3(C)C(=CC[C@H]4[C@@]5(C)CC[C@H](O[C@@H]6OC[C@H](O)[C@H](O)[C@H]6O)C(C)(C)[C@@H]5CC[C@]43C)[C@@H]2C1 | inactive
27 | COc1ccc(NC(=O)Nc2ccc3c(c2)C(=O)N([C@@H](C)CO)C[C@H](C)[C@@H](CN(C)S(=O)(=O)c2c(C)noc2C)OCCCC[C@@H](C)O3)cc1 | inactive
28 | C[C@H]1CC=CC[C@H](c2ccc3c(c2)OCO3)NC(=O)[C@@H](Cc2ccccc2)N(C)C(=O)c2ccccc2O1 | active
29 | C[C@H](CO)N1C[C@H](C)[C@H](CN(C)Cc2ccccc2C(F)(F)F)OCc2ccccc2-c2c(n(C)c3ccccc23)C1=O | active
30 | O=C(C[C@H]1C[C@H]2c3cc(NS(=O)(=O)c4ccc(F)cc4)ccc3O[C@H]2[C@@H](CO)O1)NC1CCCCC1 | inactive
31 | c1ccc(Cn2c(-c3ccc(OC[C@H](C4CCNCC4)n4c(-c5ccccc5)nc5ccccc54)cc3)nc3ccccc32)cc1 | active
32 | Cc1noc(C)c1S(=O)(=O)Nc1ccc2c(c1)C(=O)N([C@@H](C)CO)C[C@@H](C)[C@@H](CN(C)C(=O)Nc1cccc3ccccc13)OCCCC[C@H](C)O2 | inactive
33 | COc1ccc(NC(=O)Nc2ccc3c(c2)CC(=O)N([C@@H](C)CO)C[C@@H](C)[C@H](CN(C)Cc2ccc(-c4ccccc4)cc2)O3)cc1 | inactive
34 | C=CCNC(=O)[C@H]1[C@@H]2C(=O)O[C@@H](c3ccccc3)[C@@H](c3ccccc3)N2[C@@H](c2ccc(O)cc2)[C@]12C(=O)Nc1ccc(C#CC3=CCCCC3)cc12 | inactive
35 | C[C@@H]1CN([C@@H](C)CO)C(=O)c2cc(NC(=O)Nc3cccc4ccccc34)ccc2O[C@@H]1CN(C)Cc1ccc(-c2ccccc2)cc1 | active
36 | C[C@@H]1CCCCO[C@H](CN(C)Cc2ccc3c(c2)OCO3)[C@H](C)CN([C@@H](C)CO)C(=O)c2cc(NS(=O)(=O)c3ccccc3)ccc2O1 | inactive
37 | Cc1cc(C=Cc2ccc3cc(N(C)C)ccc3[n+]2C)c(C)n1-c1ccccc1.O=C([O-])c1cc2ccccc2c(Cc2c(O)c(C(=O)O)cc3ccccc23)c1O | active
38 | C[C@@H]1CN([C@@H](C)CO)C(=O)Cc2cc(NS(=O)(=O)c3ccccc3)ccc2O[C@@H]1CN(C)Cc1ccncc1 | inactive

Row | Compound | cytotoxicity call
39 | C[C@H](CO)N1C[C@H](C)[C@@H](CN(C)Cc2ccc(Cl)c(Cl)c2)OCCCC[C@H](C)Oc2ccc(NS(=O)(=O)c3ccc(F)cc3)cc2C1=O | inactive
40 | CC(=O)N1Cc2cc(C(=O)NCc3cc(F)cc(F)c3)nc(-c3cccc(C4=CCCC4)c3)c2[C@H]1CCO | inactive
41 | C[C@H](CO)N1C[C@H](C)[C@@H](CN(C)C(=O)Nc2cccc3ccccc23)Oc2ccc(NC(=O)Nc3ccccc3)cc2CC1=O | active
42 | COc1ccc(S(=O)(=O)Nc2cccc3c2O[C@@H](CN(C)S(=O)(=O)c2c(C)noc2C)[C@H](C)CN([C@H](C)CO)C3=O)cc1 | inactive
43 | C[C@@H]1CCCCO[C@@H](CN(C)Cc2ccc(C(=O)O)cc2)[C@@H](C)CN([C@H](C)CO)C(=O)c2cc(NC(=O)CCC(F)(F)F)ccc2O1 | inactive
44 | C[C@@H]1CN([C@H](C)CO)C(=O)c2cc(NC(=O)Nc3ccccc3)ccc2O[C@@H](C)CCCCO[C@H]1CN(C)Cc1ccc(C(F)(F)F)cc1 | active
45 | C[C@@H]1CN([C@H](C)CO)C(=O)c2cc(C#CCN(C)C)cnc2O[C@H]1CN(C)Cc1ccc(C(=O)O)cc1 | inactive
46 | C[C@@H]1CN([C@@H](C)CO)C(=O)c2cccc(NC(=O)c3ccc(-c4nccs4)cc3)c2O[C@H]1CN(C)Cc1ccc(C(F)(F)F)cc1 | inactive
47 | COc1ccc(CN(C)C[C@@H]2OCCCC[C@H](C)Oc3ccc(NC(=O)C4CCCCC4)cc3C(=O)N([C@@H](C)CO)C[C@H]2C)cc1 | inactive
48 | COC[C@H]1CNN1C(=O)c1cc(C)oc1C | inactive
49 | Cc1cc(C(=O)Nc2cccc3c2O[C@@H](CN(C)Cc2ccc(Oc4ccccc4)cc2)[C@H](C)CN([C@H](C)CO)C3=O)n(C)n1 | inactive
50 | O=C(O)C1C(=CCO)OC2CC(=O)N21.[LiH] (stereo unspecified) | inactive
51 | C[C@@H]1CN([C@H](C)CO)C(=O)Cc2cc(NS(=O)(=O)c3ccccc3)ccc2O[C@@H]1CN(C)Cc1ccc2c(c1)OCO2 | inactive
52 | C[C@H](CO)N1C[C@H](C)[C@@H](CN(C)C(=O)c2cnccn2)Oc2ncc(C#CCC3CCCC3)cc2C1=O | inactive
53 | C[C@H](CO)N1C[C@H](C)[C@H](CN(C)Cc2ccc(Oc3ccccc3)cc2)Oc2ccc(NC(=O)NC3CCCCC3)cc2C1=O | inactive
54 | C[C@H]1CN([C@@H](C)CO)C(=O)c2cc(NC(=O)Nc3ccc(C(F)(F)F)cc3)ccc2O[C@H]1CN(C)C(=O)Nc1ccc2c(c1)OCO2 | inactive
55 | C[C@H]1CN([C@@H](C)CO)S(=O)(=O)c2ccc(C3=CCCCC3)cc2O[C@H]1CN(C)S(=O)(=O)c1cn(C)cn1 | inactive
56 | C[C@H](CO)N1C[C@H](C)[C@@H](CN(C)C(=O)C2CCC2)Oc2cc(C#Cc3ccncc3)ccc2S1(=O)=O | inactive

Reference: the antibiotic and cytotoxicity screens of Wong et al. (2023)
